# Source: PubChem (Buhrlage Lab, Dana-Farber Cancer Institute and Novartis Institutes for BioMedical Research (Cambridge, Mass))
# UCHL1 block – blocks human UCHL1 ubiquitin-rhodamine cleavage; P09936; purified UCHL1, Ub-rhodamine cleavage fluorescence; inhibition, % at 20 µM; hit rate 0.2% among 47,000
# USP10 inh – blocks human USP10 ubiquitin-rhodamine cleavage. Q14694. inhibition, % at 20 µM. AID 1645856. purified USP10, Ub-rhodamine fluorescence, 60 min. hit rate 1.1% among 47,000
# USP7 block – human USP7 deubiquitinase inhibition. Q93009. purified USP7, Ub-rhodamine cleavage fluorescence. inhibition, % at 20 µM. hit rate 0.3% among 47,000
# Numbers stand for hits; i = inactive. A selection: hits, their analogues and other compounds. The true share with any hit is near 1.2%. Cut-off read from the data, not from the text of the source: active = inhibition above about 30%; inactive = the rest.
SMILES,UCHL1 block,USP10 inh,USP7 block
COc1ccc(CCNC(=O)Cn2c(=O)c3sccc3n(Cc3cccc([N+](=O)[O-])c3)c2=O)cc1OC,i,32,i
COc1ccc(C2CC(c3ccc(OC)cc3)n3ncnc3N2C(=O)C2CC2)cc1 (stereo unspecified),i,i,i
COc1cc(OC)c(NS(=O)(=O)c2ccc(Cl)c(C(=O)OC(C)C(=O)N3CCCC3)c2)cc1Cl (stereo unspecified),i,i,i
COc1ccc(CCNC(=O)Cn2c(=O)c3sccc3n(Cc3ccccc3F)c2=O)cc1OC,i,i,i
COc1ccc(OC)c2c(C)cc(N3CC(C)CC(C)C3)nc12 (stereo unspecified),i,i,i
Cc1cc(=O)n2c3c(c4c(cc13)c(CO)cc(=O)n4C)OC2,i,i,i
FC(F)(F)c1ccc(Nc2nnnc3ccccc23)cc1,i,46.6,59.9
CN(c1ccccc1)S(=O)(=O)c1ccc(Cl)c(C(=O)N2CCCc3ccccc32)c1,i,i,i
Cc1cccc(-n2ccnc(SCC(=O)Nc3ccc(Cl)cc3F)c2=O)c1,i,i,i
O=C(CSc1nnc2ccc(-c3ccccc3)nn12)Nc1ccc(F)cc1,i,i,i
O=C(CCc1ccc(S(=O)(=O)N2CCOCC2)cc1)OCC(=O)c1ccc(-c2ccccc2)cc1,i,37.7,i
COCCn1c(SCC(=O)Nc2ccc(OC)cc2)nnc1-c1c[nH]c2ccccc12,i,i,i
C=C[C@@]1(C)CC[C@@]2(C)[C@@H](CC[C@]3(C)C(C)=C(O)C(=O)C[C@H]23)C1,i,i,i
Cc1cc(=O)[nH]c(SCC(=O)c2cc(C)n(CCC3=CCCCC3)c2C)c1C#N,i,44.7,i
COc1ccccc1OCc1nnc(SCC(=O)c2ccc(F)cc2)n1C,i,i,i
COc1ccc2cc(-c3nc4cc(C)ccn4c3NCc3ccccc3)c(=O)[nH]c2c1,i,i,i
O=C(Nc1ccccc1F)C1Cc2ccccc2N1C(=O)c1ccccc1 (stereo unspecified),i,i,i
Cc1ccc(S(=O)(=O)NC2=NCc3ccccc3N2)cc1,i,i,i
O=c1oc2ccccc2cc1-c1nc(-c2ccc(Oc3ccccc3)cc2)cs1,i,i,70
Cc1ccc(Cn2c(=O)c3ncccc3n(CC(=O)NCc3ccc(F)cc3)c2=O)cc1,i,34,i
CCCc1ccc(C(=O)[C@@H]2[C@@H](C(=O)c3cccs3)N3c4ccc(C)cc4C(C)=C[C@@H]3[C@@]23C(=O)Nc2ccccc23)cc1,i,38,33
CC(=O)c1cc(-c2ccc(F)cc2)n(CC(=O)Nc2cccc(C)c2C)c1C,i,35,i
Cc1c(OCC(=O)Nc2nc3ccccc3[nH]2)ccc2c3c(c(=O)oc12)CCC3,i,i,i
Cc1ccc(S(=O)(=O)Nc2ccccc2C(=O)Nc2nc3ccc(Br)cc3s2)cc1,53,93,89
O=C(c1ccc(F)cc1)[C@@H]1[C@H](C(=O)OC(c2ccccc2)c2ccccc2)N2c3ccccc3C=CC2[C@@]12C(=O)Nc1ccccc12 (stereo partly specified),i,i,i
SMILES,UCHL1 block,USP10 inh,USP7 block
COc1ccc(CCNC(=O)c2c(N)n(-c3cccc(F)c3)c3nc4ccccc4nc23)cc1,i,i,i
COc1ccc(-c2cc3nc([C@H](C)NC(=O)Cc4cccc(F)c4)nn3cn2)cc1,38,i,52
O=C(Cc1cccnc1)N[C@@H]1CC[C@@H](Oc2ccccc2)[C@@H](O)[C@@H]1O,i,i,i
Cc1ccc(NC(=O)Cn2c(=O)n(CC(=O)NCCc3ccccc3)c(=O)c3sccc32)cc1C,i,40,i
COc1ccc(C2C(C(N)=O)=C(C)Nc3nc(SCc4ccccc4)nn32)cc1 (stereo unspecified),i,i,i
COc1ccc(C2c3[nH]c4ccccc4c3C[C@@H]3C(=O)N(c4ccc5c(c4)OCCO5)C(=O)N23)cc1 (stereo partly specified),i,i,i
CC1(C)CCCC2=C1CC(C)(C)C(N(C(=O)/C=C/C(=O)O)c1ccccc1)C2 (stereo unspecified),i,34,i
O=C(Cn1c(=O)n(Cc2ccc(F)cc2)c(=O)c2ncccc21)Nc1ccccc1,i,i,i
C=C1O[C@](CO)(n2cnc3c(N)ncnc32)[C@@H](O)[C@H]1O,i,i,i
CC(C)=CCc1ccc2[nH]cc(C3=C(O)C(=O)C(c4c[nH]c5ccccc45)=C(O)C3=O)c2c1,i,i,i
Cc1cccc(NC(=O)CSc2nnc(NC(=O)c3ccc4ccccc4c3)s2)c1,i,44,i
CC(=O)c1cccc(NC(=O)c2ccc(-c3noc(C)n3)cc2)c1,i,i,i
FC(F)(F)c1cccc(Nc2nc(-c3ccccn3)nc3ccccc23)c1,i,i,i
COc1cc(C(=O)OCc2ccc(O[C@@H]3O[C@H](CO)[C@@H](O)[C@H](O)[C@H]3O)cc2)ccc1O,i,i,i
CC1=C(C)C(N(c2ccccc2)c2ccccc2)N(CCC(C)C)C1=O (stereo unspecified),i,i,i
C/C=C/C=C/[C@@H]1Cc2cc(O)cc(O)c2O1,60.5,32.6,i
Cc1cc(NC(=O)c2cc(-c3ccccn3)n[nH]2)ccc1Br,i,i,i
COc1ccc(NC(=O)Cn2c(=O)n(CCC(=O)NCc3ccccc3)c(=O)c3sccc32)cc1Cl,i,49,i
Cc1ccc(NC(=O)c2sc3ncn(CC(=O)N4CCN(c5ccccn5)CC4)c(=O)c3c2C)c(Br)c1,i,i,i
COc1ccc(-c2nc(CNC(=O)Cc3ccc(Cl)cc3)cs2)cc1,i,i,i
Cc1ccc(S(=O)(=O)N2CCC3(CC2)NC(=O)c2ccccc2N3)c(C)c1,i,i,i
O=S(=O)(c1cn[nH]c1)N1CCCC1c1cccc(Cc2ccccc2)n1 (stereo unspecified),i,i,i
COc1ccc(NC(=O)NC(COC(=O)Nc2ccc(OC)cc2)c2ccccc2)cc1 (stereo unspecified),i,i,i
O=C(CCc1ccc(S(=O)(=O)N2CCOCC2)cc1)NC(c1ccccc1)c1ccccc1,i,i,i
CCOc1ccc(-c2ccc3nnc(SCC(=O)Nc4ccc(F)cc4)n3n2)cc1,i,37.9,i
N#Cc1cccc(CN2CCCC3(Cc4ccccc4CNC3=O)C2)c1 (stereo unspecified),i,i,i
O=C(c1cc(S(=O)(=O)Nc2ccc(Cl)cc2)ccc1Cl)N1CCCc2ccccc21,i,36,i
CSC1SCC2C(=O)N(C)C(C(C)C(C)C)C(=O)OCC(NC(=O)c3cnc4ccccc4n3)C(=O)NC(C)C(=O)N(C)C1C(=O)N(C)C(C(C)C(C)C)C(=O)OCC(NC(=O)c1cnc3ccccc3n1)C(=O)NC(C)C(=O)N2C (stereo unspecified),i,38,i
O=C(NCc1ccccc1Cl)C1CCN(c2ccc(-c3ccccc3)nn2)CC1,i,30.5,i
